Measurements as given in PubChem BioAssay (Tox21).
Results filed as inconclusive are left out. Active and inactive are the calls of the source. Unless noted, calls come from the whole dose curve; as a rule, active = well fitted curve in the direction sought with a large enough effect in the repeat runs; inconclusive = weak or mixed curves; inactive = no such curve, though single readings can be large; an effect the other way counts as inactive or inconclusive.

Key:
[1] = qHTS assay for small molecules that induce genotoxicity in human embryonic kidney cells expressing luciferase-tagged ATAD5 (AID 651632); note: nearly all actives have a fitted effect of over 15% in size
Outline: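 Genotoxicity read-out via ATAD5-luciferase: HEK293T cells, 16 hr compound incubation at 37C, Amplite detection.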

[2] = qHTS assay for small molecules that induce genotoxicity in human embryonic kidney cells expressing luciferase-tagged ATAD5 - cell viability (AID 651634; calls by dose curve; note: nearly all actives have a fitted effect of over 25% in size)
Outline: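 Live-cell protease activity (CellTiter-Fluor, fluorescence) indicates viability. HEK293T cells with luciferase-tagged ATAD5; 15.5 hr compound treatment at 37C.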

[3] = qHTS assay for small molecule disruptors of the mitochondrial membrane potential - cell viability (AID 720634; calls by dose curve;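 note: human HepG2 liver cancer cells; series mostly up to about 83 µM; nearly all actives have a fitted effect of over 20% in size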)
Outline: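 Human hepatoma HepG2 cells were treated for 1 hr with test chemicals, then given m-MPI dye and CellTiter-Glo. Cell viability reflects luminescence proportional to cellular ATP.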

[4] = qHTS assay to test for compound auto fluorescence at 590 nm (red) in HepG2 cells (AID 720674)
Outline: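 Rose Bengal sodium served as the red fluorophore standard. HepG2 monolayers (overnight attachment, MEM with 10% FBS) were exposed to test compounds for 1 hr at 37 C and read at Ex 540/Em 590 nm.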

[5] = qHTS assay to test for compound auto fluorescence at 535 nm (green) in HepG2 cells (AID 720675)
[6] = qHTS assay to test for compound auto fluorescence at 460 nm (blue) in HEK293 cells (AID 720678)
Outline: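 Measured: blue fluorescence (Ex 405/Em 460 nm) of compound-treated HEK293 cells, incubated overnight at 37C with 5% CO2 and scaled to triamterene equivalents.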

[7] = qHTS assay to test for compound auto fluorescence at 590 nm (red) in HEK293 cells (AID 720679)
Outline: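 Using HEK293 cells at 2,000 per well, the screen added 23 nL of each compound after cell attachment and incubated overnight (37C, 5% CO2). The plate reader then captured red-label fluorescence, Ex/Em 540/590nm.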

[8] = qHTS assay to test for compound auto fluorescence at 535 nm (green) in HEK293 cells (AID 720680)
[9] = qHTS assay to test for compound auto fluorescence at 460 nm (blue) in HEK293 cell free culture (AID 720681)
Outline: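 Test compounds were pinned into cell-free culture medium (DMEM with 10% FBS) and fluorescence was read directly at Ex/Em 405/460 nm. Signals were expressed as fluorescence equivalents of triamterene, with DMSO vehicle as control.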

[10] = qHTS assay to test for compound auto fluorescence at 535 nm (green) in HEK293 cell free culture (AID 720682)
Outline: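 Green-label autofluorescence (485 nm excitation, 535 nm emission) measured on compound added to cell-free culture medium (DMEM, 10% FBS). Output is expressed relative to fluorescein.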

[11] = qHTS assay to test for compound auto fluorescence at 590 nm (red) in HEK293 cell free culture (AID 720683)
Outline: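 Tox21 10K library compounds were pinned into cell-free DMEM with 10% FBS and fluorescence was read at excitation 540 nm. Activity is expressed as Rose Bengal sodium equivalency.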

[12] = qHTS assay to test for compound auto fluorescence at 590 nm (red) in HepG2 cell free culture (AID 720684)
Outline: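 Red fluorescence (540 nm excitation, 590 nm emission) was measured after compound transfer into cell-free MEM supplemented with 10% FBS. Values are equivalencies against Rose Bengal sodium.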

[13] = qHTS assay to test for compound auto fluorescence at 460 nm (blue) in HepG2 cell free culture (AID 720685)
Outline: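 Compound (23 nL) or DMSO pinned into cell-free MEM with 10% FBS; blue fluorescence read at 405/460 nm excitation/emission, expressed as auto-fluorescence equivalency to triamterene.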

[14] = qHTS assay to test for compound auto fluorescence at 535 nm (green) in HepG2 cell free culture (AID 720686)
[15] = qHTS assay to test for compound auto fluorescence at 460 nm (blue) in HepG2 cells (AID 720687)
Outline: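 Cells (2,000/well in MEM with 10% FBS) attached overnight at 37 C, then were exposed to compound or DMSO for 1 hr at 37 C, 5% CO2. Fluorescence read at Ex/Em 405/460 nm, expressed as triamterene-equivalent signal.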

[16] = target: Glucocorticoid receptor (Homo sapiens) (UniProt P04150); assay: qHTS assay to identify small molecule agonists of the glucocorticoid receptor (GR) signaling pathway (AID 720691; active = well fitted activation curve with a large enough effect in the signal ratio in the repeat runs, not every such curve was filed as active; the % refers to the signal ratio)
Outline: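 Beta-lactamase reporter activity, read as fluorescence intensity, was measured in GR-bla HeLa cells exposed to compounds for 18 h at 37 C and then loaded with LiveBLAzer B/G FRET substrate for 2 h at room temperature.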

[17] = target: Glucocorticoid receptor (Homo sapiens) (UniProt P04150); assay: qHTS assay to identify small molecule antagonists of the glucocorticoid receptor (GR) signaling pathway (AID 720692; active = well fitted inhibition curve with a large enough effect in the signal ratio in the repeat runs, not every such curve was filed as active; the % refers to the signal ratio)
Outline: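 Fluorescence from cleaved LiveBLAzer B/G FRET substrate reports GRE-driven beta-lactamase in HeLa cells; compounds are tested against 5 nM dexamethasone (final) over 18 h at 37 C, substrate incubation 2 h at room temperature.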

[18] = qHTS assay for small molecule agonists of the p53 signaling pathway - cell viability (AID 651633; calls by dose curve;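 note: p53RE-bla HCT reporter cells with a stable beta-lactamase p53 reporter; series mostly up to about 83 µM; nearly all actives have a fitted effect of over 30% in size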)
Outline: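 p53RE-bla cells, seeded at 4,000 per well and rested 5 h at 37 C/5% CO2, received compounds in DMSO for 16 h at 37 C. CellTiter-Glo was then added, and luminescence was read after 30 min at room temperature to gauge cytotoxicity.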

[19] = qHTS assay for small molecule disruptors of the mitochondrial membrane potential (AID 720635); note: potency is the fitted concentration of half-maximal effect
Outline: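 HepG2 cells (2,000/well) attached overnight at 37C, then took compound for 1 hr at 37C, 5% CO2. Mito-MPS dye was added for 30 min; fluorescence was read at 490/535 nm (monomers) and 540/590 nm (aggregates).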
% is set by controls: 0 for no effect and ±100 for the full control effect.

Glucocorticoid receptor (Homo sapiens), sequence (P04150 whole entry, looked up): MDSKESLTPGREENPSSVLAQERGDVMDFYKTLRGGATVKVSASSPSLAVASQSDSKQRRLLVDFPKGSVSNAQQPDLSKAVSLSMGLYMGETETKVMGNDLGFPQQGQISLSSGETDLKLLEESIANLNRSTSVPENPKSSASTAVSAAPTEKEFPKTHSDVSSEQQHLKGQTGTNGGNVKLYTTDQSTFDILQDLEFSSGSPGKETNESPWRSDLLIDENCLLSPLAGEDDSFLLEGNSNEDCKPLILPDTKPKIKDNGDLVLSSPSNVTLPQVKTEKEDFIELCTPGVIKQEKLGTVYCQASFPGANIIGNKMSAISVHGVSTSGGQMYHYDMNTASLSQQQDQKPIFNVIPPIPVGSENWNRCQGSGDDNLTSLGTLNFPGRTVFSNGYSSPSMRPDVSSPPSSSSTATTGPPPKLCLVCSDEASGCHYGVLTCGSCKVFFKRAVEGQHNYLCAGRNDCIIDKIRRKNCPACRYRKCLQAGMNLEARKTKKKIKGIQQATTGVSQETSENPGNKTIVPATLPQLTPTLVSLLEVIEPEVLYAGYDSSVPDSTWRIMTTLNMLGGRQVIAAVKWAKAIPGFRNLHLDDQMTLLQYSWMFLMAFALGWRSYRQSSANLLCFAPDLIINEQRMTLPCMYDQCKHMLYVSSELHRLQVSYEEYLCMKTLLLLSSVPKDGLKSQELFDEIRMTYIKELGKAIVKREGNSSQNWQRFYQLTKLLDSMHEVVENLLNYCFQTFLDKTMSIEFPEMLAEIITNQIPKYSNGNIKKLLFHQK

CC(C)c1ccc2cc(C(C)C)ccc2c1
inactive: Potency [1] | Potency [2] | outcome [3] | outcome [4] | outcome [5] | outcome [6] | outcome [7] | outcome [8] | outcome [9] | outcome [10] | outcome [11] | outcome [12] | outcome [13] | outcome [14] | outcome [15] | Potency [16] | outcome [17]

C[C@H](CCC(=O)O)[C@H]1CC[C@H]2[C@@H]3C(=O)C[C@@H]4CC(=O)CC[C@]4(C)[C@H]3CC(=O)[C@]12C
inactive: Potency [1] | Potency [2] | outcome [3] | outcome [5] | outcome [6] | outcome [7] | outcome [8] | outcome [9] | outcome [10] | outcome [11] | outcome [13] | outcome [14] | outcome [15] | Potency [16] | outcome [17]

O=C(Nc1ccc(Cl)c(Cl)c1)C1CC1
inactive: Potency [1] | outcome [18] | Potency [2] | outcome [4] | outcome [5] | outcome [7] | outcome [8] | outcome [9] | outcome [10] | outcome [11] | outcome [12] | outcome [13] | outcome [14] | outcome [15] | Potency [16] | outcome [17]
active: Potency [19] 11.9 µM

CCCCCCCCCCl
inactive: Potency [1] | Potency [2] | outcome [3] | Potency [19] | outcome [4] | outcome [5] | outcome [6] | outcome [8] | outcome [9] | outcome [10] | outcome [11] | outcome [12] | outcome [13] | outcome [14] | outcome [15]

CC(=O)c1ccc2c(c1)Cc1ccccc1-2
inactive: Potency [1] | Potency [2] | outcome [3] | outcome [5] | outcome [6] | outcome [7] | outcome [8] | outcome [9] | outcome [10] | outcome [11] | outcome [12] | outcome [13] | outcome [14] | outcome [15]

O=S(=O)(O)c1ccc2cc(O)c(S(=O)(=O)O)cc2c1
inactive: outcome [18] | Potency [2] | outcome [3] | outcome [4] | outcome [5] | outcome [8] | outcome [10] | outcome [11] | outcome [12] | outcome [14] | outcome [15] | Potency [16] | outcome [17]

CC(C)(C)c1cc(CCC(=O)NN)cc(C(C)(C)C)c1O
inactive: Potency [1] | Potency [2] | outcome [3] | outcome [4] | outcome [5] | outcome [6] | outcome [8] | outcome [9] | outcome [10] | outcome [11] | outcome [12] | outcome [13] | outcome [14] | outcome [15]

COC(=O)CCCCCCCC(=O)OC
inactive: Potency [2] | outcome [3] | outcome [4] | outcome [5] | outcome [6] | outcome [7] | outcome [8] | outcome [9] | outcome [10] | outcome [11] | outcome [12] | outcome [13] | outcome [14] | outcome [15] | Potency [16] | outcome [17]

CC(=O)Nc1cccc(C)c1
inactive: Potency [1] | Potency [2] | outcome [3] | Potency [19] | outcome [4] | outcome [5] | outcome [6] | outcome [7] | outcome [8] | outcome [9] | outcome [10] | outcome [12] | outcome [13] | outcome [14] | outcome [15] | Potency [16] | outcome [17]

CC1=C(C(=O)O)N2C(=O)[C@@H](NC(=O)[C@H](N)c3ccc(O)cc3)[C@H]2SC1
inactive: outcome [18] | Potency [2] | outcome [3] | Potency [19] | fluorescence, relative to Rose Bengal [4] 0.188% [at 18.6 µM] | fluorescence, % of fluorescein control [5] -0.0034% [at 18.6 µM] | fluorescence, % of triamterene [6] 0.187% [at 18.6 µM] | fluorescence, % of fluorescent control [7] -0.165% [at 18.6 µM] | fluorescence, % of fluorescein [8] 0.159% [at 18.6 µM] | fluorescence, % of fluorescent control [9] 0.558% [at 18.6 µM] | activity change [10] 0.0539% [at 18.6 µM] | fluorescence, % of fluorescent control [11] -0.034% [at 18.6 µM] | fluorescence, % of fluorescent control [13] 0.197% [at 18.6 µM] | fluorescence, % of fluorescein control [14] 0.179% [at 18.6 µM] | fluorescence, % of fluorescent control [15] 0.189% [at 18.6 µM] | Potency [16] | outcome [17]

CC(C)(C)OC(=O)c1ccc(O)cc1
active: Potency [19] 21.7 µM
inactive: outcome [18] | Potency [2] | outcome [5] | outcome [7] | outcome [8] | outcome [9] | outcome [10] | outcome [11] | outcome [12] | outcome [13] | outcome [14] | outcome [15] | Potency [16]

O=C(OCC(COC(=O)c1cccnc1)(COC(=O)c1cccnc1)COC(=O)c1cccnc1)c1cccnc1
inactive: Potency [1] | Potency [2] | outcome [3] | Potency [19] | outcome [4] | outcome [5] | outcome [6] | outcome [7] | outcome [8] | outcome [9] | outcome [10] | outcome [13] | outcome [14] | outcome [15] | Potency [16]

OCCC(F)(F)C(F)(F)C(F)(F)C(F)(F)C(F)(F)C(F)(F)C(F)(F)C(F)(F)F
inactive: outcome [18] | Potency [2] | outcome [3] | outcome [4] | outcome [5] | outcome [6] | outcome [8] | outcome [9] | outcome [10] | outcome [11] | outcome [12] | outcome [13] | outcome [14] | outcome [15]

CC(C)N(c1ccccc1)C(C)C
inactive: Potency [1] | Potency [2] | outcome [3] | outcome [4] | outcome [5] | outcome [6] | outcome [7] | outcome [8] | outcome [9] | outcome [10] | outcome [11] | outcome [13] | outcome [14] | outcome [15] | Potency [16]

Nc1cccc(O)c1
inactive: Potency [1] | outcome [18] | outcome [4] | outcome [5] | outcome [6] | outcome [8] | outcome [9] | outcome [10] | outcome [11] | outcome [12] | outcome [13] | outcome [14] | outcome [15] | Potency [16] | outcome [17]

CC(C)CCCCOC(=O)c1ccccc1C(=O)OCCCCC(C)C
inactive: Potency [1] | outcome [18] | Potency [2] | Potency [19] | outcome [4] | outcome [5] | outcome [6] | outcome [7] | outcome [8] | outcome [9] | outcome [10] | outcome [12] | outcome [13] | outcome [14] | outcome [15] | Potency [16]
